Among all 5,500 compounds or so, about 2,000 (36%) were called active. Another 18% or so got no clear call; they are omitted. Rule as the data show it: active = normalized growth mostly below about 0.91 (no sharp cut-off); inconclusive = no clear call, values can overlap the other calls; inactive = mostly above about 0.92. Some of the results follow.
Experiment: chemical genetic growth profiling, strain panel (AID 1159580);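 also: tested at 20 µM; growth read once vehicle control cultures reached saturation at 30 °C; 1 = growth at the plate median or of vehicle wells; lower values mean less growth of the strain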
Conditions: growth OD

Measured: normalized growth

CC1[C@H](C)OC(=O)CC(O)CC(O)CC(O)CCC(O)C(O)C[C@]2(O)CC(O)C(C(=O)O)C(CC(OC3O[C@H](C)[C@@H](O)[C@H](N)[C@@H]3O)/C=C/C=C/C=C/C=C/CC/C=C/C=C/[C@H](C)[C@H]1O)O2 (stereo partly specified)
inactive: S. cerevisiae deletion strains, locus YKL160W, strain elf1, hits give low values 0.952 | S. cerevisiae deletion strains, locus YKR091W, strain srl3, hits give low values 0.986 | S. cerevisiae deletion strains, locus YLR320W, strain mms22, hits give low values 1 | S. cerevisiae deletion strains, locus YMR205C, strain PFK2, hits give low values 0.916 | S. cerevisiae deletion strains, locus YNR049C, strain mso1, hits give low values 0.951 | S. cerevisiae deletion strains, locus YOL012C, strain htz1 0.206 | S. cerevisiae deletion strains, locus YOR070C, strain gyp1, hits give low values 0.95 | S. cerevisiae deletion strains, locus YOR270C, strain vph1, hits give low values 0.837 | S. cerevisiae deletion strains, locus YOR290C, strain snf2, hits give low values 1.01 | S. cerevisiae deletion strains, locus YPL240C, strain hsp82, hits give low values 0.943
active: S. cerevisiae deletion strains, locus YKL009W, strain mrt4, hits give low values 0.0887 | S. cerevisiae deletion strains, locus YKL068W, hits give low values 0.0555 | S. cerevisiae deletion strains, locus YKL085W, strain MDH1 (second series), hits give low values 0.0538 | S. cerevisiae deletion strains, locus YKL085W, strain MDH1, hits give low values 0.0538 | S. cerevisiae deletion strains, locus YKL190W, strain CNB1, hits give low values 0.193 | S. cerevisiae deletion strains, locus YKR001C, strain vps1, hits give low values 0.0857 | S. cerevisiae deletion strains, locus YKR026C, strain gcn3, hits give low values 0.0734 | S. cerevisiae deletion strains, locus YLL001W, strain dnm1, hits give low values 0.759 | S. cerevisiae deletion strains, locus YLL026W, hits give low values 0.446 | S. cerevisiae deletion strains, locus YLL041C, strain sdh2, hits give low values 0.913 | S. cerevisiae deletion strains, locus YLR027C, strain aat2, hits give low values 0.633 | S. cerevisiae deletion strains, locus YLR039C, strain RIC1, hits give low values 0.0871 | S. cerevisiae deletion strains, locus YLR058C, strain SHM2, hits give low values 0.374 | S. cerevisiae deletion strains, locus YLR102C, strain apc9, hits give low values 0.283 | S. cerevisiae deletion strains, locus YLR113W, strain HOG1, hits give low values 0.124 | S. cerevisiae deletion strains, locus YLR221C, strain rsa3, hits give low values 0.36 | S. cerevisiae deletion strains, locus YLR258W, strain gsy2, hits give low values 0.857 | S. cerevisiae deletion strains, locus YLR262C, strain YPT6 (second series), hits give low values 0.799 | S. cerevisiae deletion strains, locus YLR262C, strain YPT6, hits give low values 0.0948 | S. cerevisiae deletion strains, locus YLR268W, strain sec22, hits give low values 0.119 | S. cerevisiae deletion strains, locus YLR330W, strain CHS5, hits give low values 0.176 | S. cerevisiae deletion strains, locus YLR342W, strain FKS1 (second series), hits give low values 0.126 | S. cerevisiae deletion strains, locus YLR342W, strain FKS1, hits give low values 0.376 | S. cerevisiae deletion strains, locus YLR357W, strain rsc2, hits give low values 0.123 | S. cerevisiae deletion strains, locus YLR370C, strain arc18, hits give low values 0.0729 | S. cerevisiae deletion strains, locus YLR371W, strain rom2, hits give low values 0.112 | S. cerevisiae deletion strains, locus YLR384C, strain iki3, hits give low values 0.907 | S. cerevisiae deletion strains, locus YLR418C, strain cdc73, hits give low values 0.202 | S. cerevisiae deletion strains, locus YML016C, strain PPZ1, hits give low values 0.841 | S. cerevisiae deletion strains, locus YML032C, strain rad52, hits give low values 0.333 | S. cerevisiae deletion strains, locus YML120C, strain ndi1, hits give low values 0.0634 | S. cerevisiae deletion strains, locus YML124C, strain tub3, hits give low values 0.103 | S. cerevisiae deletion strains, locus YMR058W, strain fet3, hits give low values 0.318 | S. cerevisiae deletion strains, locus YMR078C, strain ctf18, hits give low values 0.612 | S. cerevisiae deletion strains, locus YMR125W, strain sto1, hits give low values 0.112 | S. cerevisiae deletion strains, locus YMR129W, hits give low values 0.0795 | S. cerevisiae deletion strains, locus YMR223W, strain ubp8, hits give low values 0.0876 | S. cerevisiae deletion strains, locus YMR231W, strain pep5, hits give low values 0.839 | S. cerevisiae deletion strains, locus YMR263W, strain SAP30, hits give low values 0.0585 | S. cerevisiae deletion strains, locus YMR307W, strain GAS1, hits give low values 0.103 | S. cerevisiae deletion strains, locus YNL067W, strain RPL9B, hits give low values 0.0572 | S. cerevisiae deletion strains, locus YNL071W, strain lat1, hits give low values 0.885 | S. cerevisiae deletion strains, locus YNL128W, strain TEP1, hits give low values 0.0617 | S. cerevisiae deletion strains, locus YNL153C, strain GIM3, hits give low values 0.0492 | S. cerevisiae deletion strains, locus YNL183C, strain NPR1, hits give low values 0.00104 | S. cerevisiae deletion strains, locus YNL209W, strain ssb2, hits give low values 0.816 | S. cerevisiae deletion strains, locus YNL233W, strain BNI4, hits give low values 0.135 | S. cerevisiae deletion strains, locus YNL248C, strain rpa49, hits give low values 0.104 | S. cerevisiae deletion strains, locus YNL250W, strain rad50, hits give low values 0.0643 | S. cerevisiae deletion strains, locus YNL271C, strain bni1, hits give low values 0.0657 | S. cerevisiae deletion strains, locus YNL298W, strain CLA4, hits give low values 0.0613 | S. cerevisiae deletion strains, locus YNL307C, strain MCK1, hits give low values 0.0855 | S. cerevisiae deletion strains, locus YNL322C, strain KRE1 (second series), hits give low values 0.695 | S. cerevisiae deletion strains, locus YNL322C, strain KRE1, hits give low values 0.0469 | S. cerevisiae deletion strains, locus YNR052C, strain pop2, hits give low values 0.0638 | S. cerevisiae deletion strains, locus YOL006C, strain TOP1, hits give low values 0.276 | S. cerevisiae deletion strains, locus YOL147C, strain pex11, hits give low values 0.111 | S. cerevisiae deletion strains, locus YOR001W, strain rrp6, hits give low values 0.102 | S. cerevisiae deletion strains, locus YOR061W, strain CKA2, hits give low values 0.41 | S. cerevisiae deletion strains, locus YOR069W, strain VPS5, hits give low values 0.156 | S. cerevisiae deletion strains, locus YOR080W, strain dia2, hits give low values 0.826 | S. cerevisiae deletion strains, locus YOR083W, strain WHI5, hits give low values 0.798 | S. cerevisiae deletion strains, locus YOR106W, strain vam3, hits give low values 0.284 | S. cerevisiae deletion strains, locus YOR136W, strain idh2, hits give low values 0.221 | S. cerevisiae deletion strains, locus YOR144C, strain elg1, hits give low values 0.123 | S. cerevisiae deletion strains, locus YOR184W, strain ser1, hits give low values 0.0785 | S. cerevisiae deletion strains, locus YOR231W, strain MKK1, hits give low values 0.105 | S. cerevisiae deletion strains, locus YOR265W, strain rbl2, hits give low values 0.887 | S. cerevisiae deletion strains, locus YOR316C, strain cot1, hits give low values 0.236 | S. cerevisiae deletion strains, locus YPL051W, strain arl3, hits give low values 0.885 | S. cerevisiae deletion strains, locus YPL055C, strain LGE1, hits give low values 0.0909 | S. cerevisiae deletion strains, locus YPL078C, strain atp4, hits give low values 0.757 | S. cerevisiae deletion strains, locus YPL106C, strain sse1, hits give low values 0.229 | S. cerevisiae deletion strains, locus YPL241C, strain CIN2, hits give low values 0.182 | S. cerevisiae deletion strains, locus YPL256C, strain CLN2, hits give low values 0.116 | S. cerevisiae deletion strains, locus YPR119W, strain clb2, hits give low values 0.271 | S. cerevisiae deletion strains, locus YPR141C, strain kar3, hits give low values 0.0655 | S. cerevisiae deletion strains, locus YPR163C, strain tif3, hits give low values 0.152 | S. cerevisiae deletion strains, locus YPR167C, strain met16, hits give low values 0.0932 | S. cerevisiae deletion strains, strain wtn01, hits give low values 0.0877 | S. cerevisiae strains, strain wild type, hits give low values 0.0547

Source: PubChem BioAssay AID1159580 (chemical genetic matrix, 2015)
